Results filed as inconclusive are left out. For some assays here: Results with a measured potency or affinity are listed apart. Activity calls are given as the source filed them. Unless noted, the rule behind the calls is not given here.
Tests used:
[1] = Ebola virus entry assay, green fluorescence channel
[2] = Ebola virus entry assay, blue channel fluorescence
[3] = Ebola virus entry assay, ratio channel
[4] = Ebola virus entry assay, green channel fluorescence
[5] = Ebola virus entry assay, reporter ratio channel; Channel type: primary
[6] = Ebola virus entry assay, blue channel (ratio component)
[7] = qHTS assay for measurement of the activity of small molecule inhibitors on Zika virus induced Caspase-3 activity in human iPSC derived neural progenitor cells (hNPCs) (AID 1224857; active = well fitted inhibition curve with a large enough effect; note: % of control where 0% means no effect; nearly all actives have a fitted effect of over 65% in size); settings: hNPCs ZIKV-induced caspase-3/7, Caspase-Glo luminescence, 6 h; series mostly up to 45.7 µM
Outline: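 hNPCs seeded 350 cells/well, cultured 16–20 h; compounds added 1 h before ZIKV (2 FFU/cell), 37 C 6 h. Caspase-Glo 3/7 luminescence after 30 min RT; % inhibition from induction scaled to uninfected (0%) and infected (100%) wells.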

[8] = qHTS assay for measurement of the activity of small molecule inhibitors on Zika virus induced Caspase-3 activity in human astrocytoma cells (AID 1224859; active = well fitted inhibition curve with a large enough effect;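 note: plate controls were ZIKV-infected untreated cells for no effect and uninfected cells for full effect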); settings: SNB-19 ZIKV-induced caspase-3/7, luminescence, 6 h; series mostly up to 45.7 µM
Outline: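 Luminescence read-out (Caspase-Glo 3/7, 30 min RT) of caspase activity in SNB-19 cells infected 6 h with ZIKV, 2 FFU/cell, after 1 h compound pretreatment; % inhibition from induction normalised to uninfected (0%) and infected (100%) wells.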

[9] = qHTS profiling of the MIPE4 collection as inhibitors of Plasmodium falciparum (3D7) proliferation (AID 743344);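 note: scaled between DMSO vehicle wells and 0.29 µM artemisinin as full inhibition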; settings: P. falciparum 3D7 in erythrocytes, SYBR Green DNA fluorescence, 72 h; at 28.5 µM (top of the series)
Outline: (§1)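 Erythrocytes infected with P. falciparum (0.3% parasitemia, 2.5% hematocrit) incubated with compounds 72 h at 37 C, 5% CO2. Lysis with saponin/Triton buffer containing SYBR Green I, overnight at room temperature in the dark; DNA fluorescence (485/535 nm) normalised to 0.29 uM artemisinin and DMSO.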

[10] = qHTS profiling of the MIPE4 collection as inhibitors of Plasmodium falciparum (DD2) proliferation (AID 743345); settings: P. falciparum Dd2 in erythrocytes, SYBR Green DNA, 72 h; at 28.5 µM (top of the series)
Outline: as §1

[11] = qHTS profiling of the MIPE4 collection as inhibitors of Plasmodium falciparum (DD2) proliferation (Rep 2) (AID 743346); settings: P. falciparum Dd2 in erythrocytes, SYBR Green DNA, 72 h; at 28.5 µM (top of the series)
Outline: as §1

[12] = qHTS profiling of the MIPE4 collection as inhibitors of Plasmodium falciparum (HB3) proliferation (AID 743347);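 note: plate controls were DMSO vehicle wells for no effect and artemisinin wells for full effect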; settings: P. falciparum HB3 in erythrocytes, SYBR Green DNA, 72 h; at 28.5 µM (top of the series)
Outline: as §1
Throughout, for efficacy: 0% is about no effect.

C[C@]12C=CC(=O)C=C1CC[C@@H]1[C@@H]2CC[C@@]2(C)[C@H]1CC[C@]2(C)O
inactive: efficacy [1] -14% | outcome [2] | outcome [3] | outcome [4] | outcome [5] | outcome [6] | Potency [7] | outcome [8]

ClCc1cccc(Cl)c1
inactive: efficacy [1] -21.7% | outcome [2] | outcome [3] | outcome [4] | outcome [5] | outcome [6] | Potency [7] | outcome [8]

Nc1ccc(N)cc1
inactive: efficacy [1] 15.4% | outcome [2] | outcome [3] | outcome [4] | outcome [5] | outcome [6] | Potency [7] | outcome [8]

ClCCCN1CCN(c2cccc(Cl)c2)CC1
inactive: efficacy [1] 26.2% | outcome [2] | outcome [3] | outcome [4] | outcome [5] | outcome [6] | Potency [7] | outcome [8]

COc1cc(CC#N)cc(OC)c1OC
inactive: efficacy [1] -13.1% | outcome [2] | outcome [3] | outcome [4] | outcome [5] | outcome [6] | Potency [7] | outcome [8]

C[C@H]1C(=O)O[C@@H]2CCN3CC=C(COC(=O)[C@](C)(O)[C@]1(C)O)[C@H]23
inactive: efficacy [1] 7.51% | outcome [2] | outcome [3] | outcome [4] | outcome [5] | outcome [6] | Potency [7] | outcome [8]

COc1ccc2c(C(=O)c3ccc(Cl)cc3)c(C)n(CC(=O)O)c2c1
inactive: efficacy [1] 38% | outcome [2] | outcome [3] | outcome [4] | outcome [5] | outcome [6] | Potency [7] | outcome [8]

O=C(CCCCl)c1ccc(F)cc1
inactive: efficacy [1] 36.2% | outcome [2] | outcome [3] | outcome [4] | outcome [5] | outcome [6] | Potency [7] | outcome [8]

O=C(O)Cc1ccccc1
inactive: efficacy [1] -19.3% | outcome [2] | outcome [3] | outcome [4] | outcome [5] | outcome [6] | Potency [7] | outcome [8]

C[C@]12CC[C@H]3[C@@H](CC=C4C[C@@H](O)CC[C@@]43C)[C@@H]1CC[C@@H]2O
inactive: efficacy [1] -35.9% | outcome [2] | outcome [3] | outcome [4] | outcome [5] | outcome [6] | Potency [7] | outcome [8]

O=c1[nH]c2cc(Cl)ccc2n1C1CCNCC1
inactive: efficacy [1] 11.1% | outcome [2] | outcome [3] | outcome [4] | outcome [5] | outcome [6] | Potency [7] | outcome [8]

COP(=O)(OC)OC=C(Cl)Cl
inactive: efficacy [1] 29.4% | outcome [2] | outcome [3] | outcome [4] | outcome [5] | outcome [6] | Potency [7] | outcome [8]

N#Cc1nn(-c2c(Cl)cc(C(F)(F)F)cc2Cl)c(N)c1S(=O)C(F)(F)F (configuration not stated)
inactive: efficacy [1] 9.5% | outcome [2] | outcome [3] | outcome [4] | outcome [5] | outcome [6] | Potency [7] | outcome [8]

CN1C[C@@H](NS(=O)(=O)N(C)C)C[C@@H]2c3cccc4c3c(cn4C)C[C@H]21
active: AC50 [5] 39.8 µM
inactive: efficacy [1] 31.9% | outcome [2] | outcome [3] | outcome [4] | outcome [6] | Potency [7] | outcome [8]

CNC(=O)Oc1cccc2ccccc12
inactive: efficacy [1] 18.8% | outcome [2] | outcome [3] | outcome [4] | outcome [5] | outcome [6] | Potency [7] | outcome [8]

Oc1c(Br)cc(Br)cc1Br
inactive: efficacy [1] -9.36% | outcome [2] | outcome [3] | outcome [4] | outcome [5] | outcome [6] | Potency [7] | outcome [8]

CCOC(=O)C(c1c(O)c2ccccc2oc1=O)c1c(O)c2ccccc2oc1=O
inactive: efficacy [1] 18.5% | outcome [2] | outcome [3] | outcome [4] | outcome [5] | outcome [6] | Potency [7] | outcome [8]

CN(C)C(=O)Oc1cc(OC(=O)N(C)C)cc(C(O)CNC(C)(C)C)c1 (configuration not stated)
inactive: efficacy [1] 18.9% | outcome [2] | outcome [3] | outcome [4] | outcome [5] | outcome [6] | Potency [7] | outcome [8]

NCc1cccnc1
inactive: efficacy [1] -20.3% | outcome [2] | outcome [3] | outcome [4] | outcome [5] | outcome [6] | Potency [7] | outcome [8]

C[N+](C)(C)CCOC(=O)C(O)(c1ccccc1)c1ccccc1
inactive: efficacy [1] -27.9% | outcome [2] | outcome [3] | outcome [4] | outcome [5] | outcome [6] | outcome [8]

CC(C)=C[C@@H]1[C@@H](C(=O)OCc2coc(Cc3ccccc3)c2)C1(C)C
inactive: efficacy [1] 20% | outcome [2] | outcome [3] | outcome [4] | outcome [5] | outcome [6] | Potency [7] | outcome [8]

O=C(CCl)c1ccc(Cl)cc1Cl
inactive: efficacy [1] -14.1% | outcome [2] | outcome [3] | outcome [4] | outcome [5] | outcome [6] | Potency [7] | outcome [8]

CC(C)=CCN1CC[C@@]2(C)c3cc(O)ccc3C[C@@H]1[C@@H]2C
inactive: efficacy [1] 36% | outcome [4] | Potency [7] | outcome [8]
active: AC50 [2] 31.6 µM | AC50 [3] 31.6 µM | AC50 [5] 31.6 µM

CCc1cc(OC)c(C[C@H](C)N)cc1OC
active: AC50 [2] 22.4 µM | AC50 [3] 25.1 µM | AC50 [5] 25.1 µM
inactive: efficacy [1] 38.5% | outcome [4] | Potency [7] | outcome [8]

CCOC(=O)[C@H](CCc1ccccc1)N[C@H]1CCc2ccccc2N(CC(=O)O)C1=O
inactive: efficacy [1] 88%
active: AC50 [2] 3.98 µM | AC50 [3] 3.98 µM | AC50 [5] 3.98 µM

O=C(NC(=O)c1c(F)cccc1F)Nc1cc(Cl)c(OC(F)(F)C(F)C(F)(F)F)cc1Cl (configuration not stated)
active: AC50 [2] 17.8 µM | AC50 [3] 20 µM | AC50 [5] 20 µM
inactive: efficacy [1] 43.9% | outcome [4] | Potency [7] | outcome [8]

CCCS(=O)c1ccc2nc(NC(=O)OC)[nH]c2c1 (configuration not stated)
inactive: efficacy [1] 23.9% | outcome [2] | outcome [3] | outcome [4] | outcome [5] | outcome [6]
81.1%: parasite growth, % of DMSO control [9]
101%: parasite growth, % of control (lower = inhibition) [11]
81.4%: growth, % of control [12]
99.7%: parasite growth remaining, % of DMSO control (lower = more inhibition) [10]

CCCCCCCCNC(C)C(O)c1ccc(SC(C)C)cc1 (configuration not stated)
inactive: efficacy [1] 48.4%
active: AC50 [2] 14.1 µM | AC50 [3] 11.2 µM | AC50 [5] 11.2 µM

C[C@H]1CNCCc2ccc(Cl)cc21
active: AC50 [2] 20 µM | AC50 [5] 39.8 µM
inactive: efficacy [1] 45.2% | outcome [3] | outcome [4] | Potency [7] | outcome [8]

NC(N)=NC(=O)c1nc(Cl)c(N)nc1N
111%: parasite growth, % of control (lower = inhibition) [11]
inactive: efficacy [1] -17.5% | outcome [2] | outcome [3] | outcome [4] | outcome [5] | outcome [6]
94%: parasite growth remaining, % of DMSO control (lower = more inhibition) [10]
87.1%: growth, % of control [12]
116%: parasite growth, % of DMSO control [9]

Nc1c2c(nc3c1CCC3)CCCC2
active: AC50 [2] 28.2 µM | AC50 [5] 31.6 µM
inactive: efficacy [1] 42.2% | outcome [3]

Nc1ccc(Cl)cc1C(=O)c1ccccc1F
active: AC50 [2] 31.6 µM | AC50 [5] 31.6 µM
inactive: efficacy [1] -39% | outcome [3] | outcome [4] | Potency [7] | outcome [8]

C[C@]12CC[C@H]3[C@@H](CCC4=CC(=O)CC[C@@H]43)[C@@H]1CC[C@@H]2O
inactive: efficacy [1] -8.66% | outcome [2] | outcome [3] | outcome [4] | outcome [5] | Potency [7] | outcome [8]

Cc1nc2n(c(=O)c1CCN1CCC(C(=O)c3ccc(F)cc3)CC1)CCS2
inactive: efficacy [1] 91.8% | outcome [2] | outcome [3] | outcome [5]

CC1N=C(N)OC1c1ccccc1 (configuration not stated)
active: AC50 [2] 31.6 µM | AC50 [5] 31.6 µM
inactive: efficacy [1] 23.7% | outcome [3] | outcome [4] | Potency [7] | outcome [8]

CN1C(=O)CN=C(c2ccccc2)c2cc(Cl)ccc21
active: AC50 [2] 25.1 µM | AC50 [5] 35.5 µM
inactive: efficacy [1] -37.3% | outcome [3] | outcome [4] | Potency [7] | outcome [8]

CCS(=O)(=O)C(C)(C)S(=O)(=O)CC
inactive: efficacy [1] -10.5% | outcome [2] | outcome [3] | outcome [4] | outcome [5] | Potency [7] | outcome [8]

NC1(c2ccccc2)CCCCC1
active: AC50 [2] 35.5 µM | AC50 [3] 31.6 µM | AC50 [5] 31.6 µM
inactive: efficacy [1] 44.3% | outcome [4] | Potency [7] | outcome [8]

OCCN1CCN(CCCN2c3ccccc3C=Cc3ccccc32)CC1
active: AC50 [2] 14.1 µM | AC50 [3] 14.1 µM | AC50 [5] 14.1 µM
inactive: efficacy [1] 49.7%

CN(C)C(=S)SSC(=S)N(C)C
active: AC50 [2] 1.26 µM | AC50 [3] 1.26 µM | AC50 [5] 1.26 µM
inactive: efficacy [1] -47% | outcome [4] | outcome [8]

CC[C@]1(O)CC[C@H]2[C@@H]3CCC4=CCCC[C@@H]4[C@H]3CC[C@@]21C
active: AC50 [2] 17.8 µM | AC50 [3] 15.8 µM | AC50 [5] 15.8 µM
inactive: efficacy [1] 22.6% | outcome [4] | Potency [7] | outcome [8]

Cc1ccc(C(=O)Oc2ccc(C(O)CNC(C)(C)C)cc2OC(=O)c2ccc(C)cc2)cc1 (configuration not stated)
inactive: efficacy [1] 67.4%
active: AC50 [2] 3.98 µM | AC50 [3] 3.55 µM | AC50 [5] 3.55 µM
